PubChem BioAssay (Tox21)
Records with an inconclusive call do not appear. A number with no mark means an inactive call. Calls follow the shape of the dose curve; as a rule, active = well fitted cell-killing curve with a large enough effect in the repeat runs; inconclusive = weak or mixed curves, or effect the other way; inactive = flat fitted curve, though single readings scatter.

Experiment: qHTS assay to identify small molecule agonists of the androgen receptor (AR) signaling pathway in the presence of an antagonist - cell viability counter screen (AID 1259379);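 also: MDA-kb2 human breast cancer cells carrying an MMTV luciferase reporter; nearly all actives have a fitted effect of over 25% in size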
Conditions: MDA-kb2 viability, CellTiter-Fluor, 16 h; series mostly up to 92.4 µM; activity change, negative = cytotoxicity: at the top concentration
In short: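 Cells: MDA-kb2 (MMTV-luc, AR and GR elements), 3,000/well, 5 hr settle. Added: nilutamide 3.0uM final, then compounds (15 conc.). Incubation: 16 hr, 37C, no CO2. Read-out: CellTiter-Fluor, 1 hr, fluorescence.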
% is scaled to controls: 0 for no effect and ±100 for the full control effect.

Compound | activity change, negative = cytotoxicity
CCOC(=O)CC(=O)c1ccccc1 | 0.0052%
O=S(=O)(O)CCN1CCN(CCO)CC1 | -1.8%
CC(COC(C)(C)C)OCCCO (configuration not stated) | -2.32%
O=C(O)c1ccc(Cl)cc1Cl | 3.53%
CC(C)CCCCOC(=O)c1ccccc1C(=O)OCCCCC(C)C | 2.22%
COc1ccc(-c2cc(=O)c3c(O)cc(O[C@@H]4O[C@H](CO[C@@H]5O[C@@H](C)[C@H](O)[C@@H](O)[C@H]5O)[C@@H](O)[C@H](O)[C@H]4O)cc3o2)cc1O | -2.17% [at 42.5 µM]
CC(C)N(c1ccccc1)C(C)C | 0.194%
O=Cc1ccc(Cl)c(Cl)c1 | 2.26%
CC(C)=CCOC(=O)c1ccccc1 | 5.94%
CCC(C=O)CC | 1.06%
CC(N)C(=O)OC(C)(C)Cc1ccc(Cl)cc1 (configuration not stated) | 0.846% [at 42.5 µM]
Nc1nnc(-c2cccc(Cl)c2Cl)c(N)n1 | 1.4% [at 42.5 µM]
CC1(C)S[C@@H]2[C@H](N=CN3CCCCCC3)C(=O)N2[C@H]1C(=O)O | -2.13% [at 42.5 µM]
C#CC(C)N(C)C(=O)Nc1ccc(Cl)cc1 (configuration not stated) | -0.0409%
O=S(=O)(O)c1cc(O)c2ccc(Nc3ccccc3)cc2c1 | -9.67%
CCCC/C=C\CCCCCCCCCC=O | 3%
C[C@@H](Oc1ccc(CNC(=O)c2cccnc2Oc2ccc3c(c2)OCO3)c(F)c1)C(=O)O | -1.97%
COc1cc(C(=S)N2CCOCC2)cc(OC)c1OC | 3.77% [at 42.5 µM]
Cc1ccsc1/C=C/C1=NCCCN1C | 0.639% [at 42.5 µM]

Compound | activity change, negative = cytotoxicity
OCCCCC(O)CO (configuration not stated) | -1.12%
NNc1nnc(NN)c2ccccc12 | -0.171% [at 42.5 µM]
CC(CN)CC(C)(C)CCN (configuration not stated) | -6.1% [at 240 µM]
CCCCCCCCCCCCCC | -0.428%
O=P(O)(O)OP(=O)(O)O | 0.81%
CC(=O)CCCCn1c(=O)c2c(ncn2C)n(C)c1=O | -0.98% [at 42.5 µM]
CC(=O)N[C@@H](CCC(=O)O)C(=O)O | -0.889% [at 42.5 µM]
Cc1ccccc1OCC(O)CO (configuration not stated) | 3.28% [at 42.5 µM]
C=C1CC/C=C(\C)CC[C@@H]2[C@@H]1CC2(C)C | 2.28%
CCCOC(OCCC)OCCC | 2.32%
CN(C)c1ccc(C=O)cc1 | 0.698%
c1ccc2c(c1)ccc1c3ccccc3ccc21 | 0.364% [at 42.5 µM]
NCCS | 0.156% [at 42.5 µM]
COCCOCCOCCOCCOCCO | 2.37%
O=C1CC(c2ccc(Cl)cc2)CC(=O)N1 | 0.0053% [at 42.5 µM]
O=C1CCCC(=O)O1 | 3.67%
CC(=O)Nc1ccc(S(=O)(=O)Cl)cc1 | -3.05%
CCCCN | -0.613% [at 42.5 µM]
